Laboratory results published in PubChem BioAssay (NCI).
About 79,000 compounds went through this panel and 15% of them were active in at least one assay; those are over-represented in the sample as a whole. Activity calls are given as the source filed them. Rule as the data show it: active = growth inhibition above about 70%; inactive = the rest.

What was measured:
[1] = NCI Yeast Anticancer Drug Screen. Data for the rad52 strain (AID 147);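 also: 0% = growth of vehicle-treated control cultures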; settings: S. cerevisiae rad52 mutant growth inhibition, active compounds read high
Method in brief: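 Here a repair-compromised yeast strain receives each compound; its growth is then quantified and normalised to vehicle-only controls.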

[2] = NCI Yeast Anticancer Drug Screen. Data for the wt1 strain (AID 149);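 also: 0% = growth of vehicle-treated wt1 cultures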; settings: S. cerevisiae wt1 strain (SPY 50644) growth inhibition, active compounds read high
Method in brief: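 Using yeast strain wt1, compound-induced growth inhibition was determined against vehicle-treated cultures.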

[3] = NCI Yeast Anticancer Drug Screen. Data for the mgt1 strain (AID 153); settings: S. cerevisiae mgt1 mutant growth inhibition, active compounds read high
Method in brief: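 Measured: inhibition of mgt1 yeast growth by compound, normalized to vehicle-treated cultures.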

[4] = NCI Yeast Anticancer Drug Screen. Data for the rad50 strain (AID 155);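 also: 0% = growth of vehicle-only cultures of the same strain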; settings: S. cerevisiae rad50 strain growth inhibition, active compounds read high
Method in brief: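 Relative growth inhibition (compound vs vehicle) was measured in yeast with a defined repair-gene alteration.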

[5] = NCI Yeast Anticancer Drug Screen. Data for the mec2-1 strain (AID 157); settings: S. cerevisiae mec2-1 strain, active compounds read high
Method in brief: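 Using mec2-1 yeast: add compound, measure growth, express inhibition versus vehicle-treated cultures.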

[6] = NCI Yeast Anticancer Drug Screen. Data for the rad14 strain (AID 159);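 also: 0% = growth of vehicle-treated control cultures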; settings: S. cerevisiae rad14 strain growth inhibition, active compounds read high
Method in brief: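 Screen for anticancer potential: a yeast strain altered in DNA damage repair is grown with compound, and reduced growth is quantified against vehicle controls.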

[7] = NCI Yeast Anticancer Drug Screen. Data for the CLN2oe strain (AID 163);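 also: 0% = growth of vehicle-only control cultures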; settings: S. cerevisiae CLN2oe strain, active compounds read high
Method in brief: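 Whole-cell yeast growth assay. A strain engineered for altered cell-cycle control received compound, and inhibition relative to vehicle-treated cultures was recorded.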

[8] = NCI Yeast Anticancer Drug Screen. Data for the cln2 rad14 strain (AID 165);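 also: 0% = growth equal to vehicle treated cultures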; settings: S. cerevisiae cln2 rad14 strain, active compounds read high
Method in brief: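 Yeast strain cln2 rad14, bearing defects in cell cycle control and DNA repair, serves as the test system; values reflect growth inhibition compared with vehicle.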

[9] = NCI Yeast Anticancer Drug Screen. Data for the bub3 strain (AID 167); settings: S. cerevisiae bub3 mutant strain, active compounds read high
Method in brief: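 Screening used yeast with an engineered genetic alteration affecting cell cycle control. Compound-exposed cultures were compared with vehicle cultures, and reduced growth was taken as inhibition.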

[10] = NCI Yeast Anticancer Drug Screen. Data for the wt2 strain (AID 169);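 also: 0% = growth of vehicle-treated yeast cultures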; settings: S. cerevisiae wt2 strain growth inhibition, active compounds read high
Method in brief: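 Treated yeast vs. vehicle-treated yeast: growth inhibition determined.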

[11] = NCI Yeast Anticancer Drug Screen. Data for the sgs1 strain (AID 173);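 also: 0% = growth of vehicle-only control cultures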; settings: S. cerevisiae sgs1 mutant, active compounds read high
Method in brief: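 A genetically defined yeast mutant is incubated with the test compound, and its growth is compared to that of the same strain given vehicle.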

[12] = NCI Yeast Anticancer Drug Screen. Data for the mlh1 rad18 strain (AID 175); settings: S. cerevisiae mlh1 rad18 strain growth inhibition, active compounds read high
Method in brief: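 Steps: expose repair-defective yeast to compound; measure growth; express inhibition against vehicle-treated controls.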

[13] = NCI Yeast Anticancer Drug Screen. Data for the rad18 strain (AID 177); settings: S. cerevisiae rad18 mutant growth inhibition, active compounds read high
Method in brief: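 Measured value is growth inhibition of a yeast strain bearing a DNA repair alteration, referenced to vehicle-treated cells.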

[14] = NCI Yeast Anticancer Drug Screen. Data for the rad50EPP+ strain (AID 151);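 also: 0% = growth of vehicle-treated control cultures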; settings: S. cerevisiae rad50 mutant strain, active compounds read high
Method in brief: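 Read-out is yeast growth inhibition relative to vehicle; cells used were the rad50EPP+ strain.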

[15] = NCI Yeast Anticancer Drug Screen. Data for the sgs1 mgt1 strain (AID 161);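 also: 0% = growth of cultures given vehicle only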; settings: S. cerevisiae sgs1 mgt1 strain, active compounds read high
Method in brief: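 Percent growth inhibition was derived by comparing compound-exposed mutant yeast with vehicle-exposed cultures. The strain carries alterations in DNA damage repair.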

[16] = NCI Yeast Anticancer Drug Screen. Data for the mlh1 strain (AID 171);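 also: 0% = growth of vehicle-treated control cultures of the same strain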; settings: S. cerevisiae mlh1 strain growth inhibition, active compounds read high
Method in brief: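 A yeast strain with a defined genetic lesion serves as the test organism. Cultures receive compound or vehicle, and growth is measured.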

[17] = at 5.0 µM (retest, dose inferred, filed as 0.5)
[18] = at 50.0 µM (retest, dose inferred, filed as 5.0)

Measured: growth inhibition

N#CC(=S)Nc1cccc(Cl)c1
inactive: [1]; at 1.2 µM 3% | [1]; at 3.7 µM 1% | [1]; at 11.0 µM 10% | [1]; at 33.0 µM 26% | [1]; at 100.0 µM 50% | [2]; at 1.2 µM 7% | [2]; at 3.7 µM 10% | [2]; at 11.0 µM 23% | [2]; at 33.0 µM 31% | [2]; at 100.0 µM 41% | [3]; at 1.2 µM 2% | [3]; at 3.7 µM 15% | [3]; at 11.0 µM 24% | [3]; at 33.0 µM 42% | [4]; at 1.2 µM 5% | [4]; at 3.7 µM 8% | [4]; [17] 39% | [4]; at 11.0 µM 3% | [4]; at 33.0 µM 18% | [4]; at 50.0 µM 46.9% | [4]; at 100.0 µM 51% | [5]; at 1.2 µM 28% | [5]; at 3.7 µM 19% | [5]; [17] 19% | [5]; at 11.0 µM 33% | [5]; at 33.0 µM 28% | [5]; [18] 64% | [5]; at 50.0 µM 57% | [6]; at 1.2 µM 2% | [6]; at 3.7 µM -6% | [6]; at 11.0 µM 9% | [6]; at 33.0 µM 35% | [7]; at 1.2 µM 8% | [7]; at 3.7 µM 28% | [7]; at 11.0 µM 17% | [7]; at 33.0 µM 43% | [7]; at 100.0 µM 54% | [8]; [17] 8% | [8]; [18] 27% | [8]; at 50.0 µM 17.6% | [9]; at 1.2 µM 12% | [9]; at 3.7 µM 7% | [9]; [17] 26% | [9]; at 11.0 µM 2% | [9]; at 33.0 µM 41% | [9]; [18] 63% | [9]; at 50.0 µM 51.3% | [9]; at 100.0 µM 67% | [10]; at 1.2 µM 2% | [10]; at 3.7 µM 5% | [10]; at 11.0 µM -22% | [10]; at 33.0 µM 31% | [11]; at 1.2 µM 2% | [11]; at 3.7 µM 7% | [11]; at 11.0 µM 24% | [11]; at 33.0 µM 43% | [12]; [17] 64% | [13]; at 1.2 µM 1% | [13]; at 3.7 µM 12% | [13]; at 11.0 µM 23% | [13]; at 33.0 µM 37% | [13]; at 100.0 µM 58%
active: [3]; at 100.0 µM 76% | [4]; [18] 82% | [5]; at 100.0 µM 80% | [6]; at 100.0 µM 79% | [10]; at 100.0 µM 94% | [11]; at 100.0 µM 70% | [12]; [18] 86% | [12]; at 50.0 µM 88.4%

C=C(CCCO)[C@@H]1CC[C@@](C)(O)[C@H]1C
active: [4]; [18] 90% | [5]; [18] 93% | [12]; [18] 87%
inactive: [1]; at 1.2 µM -7% | [1]; at 3.7 µM -9% | [1]; at 11.0 µM -13% | [1]; at 33.0 µM -8% | [1]; at 100.0 µM -12% | [2]; at 1.2 µM -25% | [2]; at 3.7 µM -33% | [2]; at 11.0 µM -29% | [2]; at 33.0 µM -34% | [2]; at 100.0 µM -35% | [14]; at 1.2 µM -38% | [14]; at 3.7 µM -32% | [14]; at 11.0 µM -54% | [14]; at 33.0 µM -38% | [14]; at 100.0 µM -48% | [4]; at 1.2 µM -5% | [4]; at 3.7 µM -7% | [4]; [17] 38% | [4]; at 11.0 µM -16% | [4]; at 33.0 µM -17% | [4]; at 50.0 µM 49% | [4]; at 100.0 µM -33% | [5]; at 1.2 µM -53% | [5]; at 3.7 µM -39% | [5]; [17] 44% | [5]; at 11.0 µM -48% | [5]; at 33.0 µM -41% | [5]; at 50.0 µM 68.2% | [5]; at 100.0 µM -34% | [15]; [17] -1% | [15]; [18] -9% | [15]; at 50.0 µM 55.5% | [7]; at 1.2 µM -24% | [7]; at 3.7 µM -13% | [7]; at 11.0 µM -27% | [7]; at 33.0 µM -25% | [7]; at 100.0 µM -35% | [8]; [17] 46% | [8]; [18] 28% | [8]; at 50.0 µM 9.15% | [9]; at 1.2 µM -17% | [9]; at 3.7 µM -6% | [9]; [17] 18% | [9]; at 11.0 µM -12% | [9]; at 33.0 µM -9% | [9]; [18] -1% | [9]; at 50.0 µM 55.5% | [9]; at 100.0 µM -12% | [16]; at 1.2 µM -20% | [16]; at 3.7 µM -23% | [16]; at 11.0 µM -39% | [16]; at 33.0 µM -31% | [16]; at 100.0 µM -48% | [11]; at 1.2 µM -35% | [11]; at 3.7 µM -28% | [11]; at 11.0 µM -31% | [11]; at 33.0 µM -29% | [11]; at 100.0 µM -39% | [12]; [17] 36% | [12]; at 50.0 µM 43.3% | [13]; at 1.2 µM -38% | [13]; at 3.7 µM -38% | [13]; at 11.0 µM -45% | [13]; at 33.0 µM -46% | [13]; at 100.0 µM -66%

CC(=O)OCC1OC(O[C@H]2C=C[C@@H](C(=O)OCc3ccccc3)n3c(=O)n(-c4ccccc4)c(=O)n32)C(OC(C)=O)C(OC(C)=O)C1OC(C)=O (stereo partly specified)
active: [1]; at 100.0 µM 77% | [4]; [18] 72% | [5]; [18] 71% | [15]; [18] 78% | [15]; at 50.0 µM 71% | [7]; at 100.0 µM 82% | [9]; [18] 80% | [9]; at 50.0 µM 75.1% | [9]; at 100.0 µM 76% | [10]; at 33.0 µM 98% | [10]; at 100.0 µM 97% | [16]; at 100.0 µM 70% | [11]; at 100.0 µM 77% | [12]; [17] 70% | [12]; [18] 93% | [13]; at 100.0 µM 76%
inactive: [1]; at 1.2 µM 22% | [1]; at 3.7 µM 24% | [1]; at 11.0 µM 14% | [1]; at 33.0 µM 63% | [2]; at 1.2 µM -11% | [2]; at 3.7 µM 2% | [2]; at 11.0 µM -3% | [2]; at 33.0 µM 21% | [2]; at 100.0 µM 29% | [4]; at 1.2 µM -14% | [4]; at 3.7 µM 10% | [4]; [17] 39% | [4]; at 11.0 µM 0% | [4]; at 33.0 µM 50% | [4]; at 50.0 µM 59% | [4]; at 100.0 µM 67% | [5]; at 1.2 µM 2% | [5]; at 3.7 µM 9% | [5]; [17] 23% | [5]; at 11.0 µM -8% | [5]; at 33.0 µM 36% | [5]; at 50.0 µM 57% | [5]; at 100.0 µM 59% | [6]; at 1.2 µM -15% | [6]; at 3.7 µM 8% | [6]; at 11.0 µM -8% | [6]; at 33.0 µM 8% | [6]; at 100.0 µM 20% | [15]; [17] 29% | [7]; at 1.2 µM 10% | [7]; at 3.7 µM 22% | [7]; at 11.0 µM 24% | [7]; at 33.0 µM 58% | [8]; [17] 13% | [8]; [18] 33% | [8]; at 50.0 µM 53.6% | [9]; at 1.2 µM -30% | [9]; at 3.7 µM -18% | [9]; [17] 28% | [9]; at 11.0 µM -27% | [9]; at 33.0 µM 24% | [10]; at 1.2 µM -36% | [10]; at 3.7 µM -18% | [10]; at 11.0 µM 19% | [16]; at 1.2 µM -17% | [16]; at 3.7 µM -2% | [16]; at 11.0 µM -23% | [16]; at 33.0 µM 39% | [11]; at 1.2 µM -9% | [11]; at 3.7 µM -15% | [11]; at 11.0 µM -8% | [11]; at 33.0 µM 50% | [12]; at 50.0 µM 28.9% | [13]; at 1.2 µM -6% | [13]; at 3.7 µM 3% | [13]; at 11.0 µM 7% | [13]; at 33.0 µM 59%
